Hits are enriched below; roughly 3.5% of the tested compounds scored in any of these assays.
FBW7 act: human FBW7 E3 ligase activation, primary screen | Q969H0 | AlphaScreen FBW7–phospho-cyclin E peptide binding, activator screen | normalized activity (activation), % at 26.1 µM | hit rate 0.13% among 650,000; in the data active means normalized activity above about 1.9%;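 further: purified mutant Fbw7 with reduced substrate affinity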
MITF inh: inhibitors of human MITF. O75030. AlphaScreen MITF homodimerization, bead proximity signal. inhibition, % at 2.6 µM. hit rate 0.91% among 650,000; in the data active means inhibition above about 50%;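 further: 0% = vehicle wells with protein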
Target sequence (O75030 whole entry, looked up): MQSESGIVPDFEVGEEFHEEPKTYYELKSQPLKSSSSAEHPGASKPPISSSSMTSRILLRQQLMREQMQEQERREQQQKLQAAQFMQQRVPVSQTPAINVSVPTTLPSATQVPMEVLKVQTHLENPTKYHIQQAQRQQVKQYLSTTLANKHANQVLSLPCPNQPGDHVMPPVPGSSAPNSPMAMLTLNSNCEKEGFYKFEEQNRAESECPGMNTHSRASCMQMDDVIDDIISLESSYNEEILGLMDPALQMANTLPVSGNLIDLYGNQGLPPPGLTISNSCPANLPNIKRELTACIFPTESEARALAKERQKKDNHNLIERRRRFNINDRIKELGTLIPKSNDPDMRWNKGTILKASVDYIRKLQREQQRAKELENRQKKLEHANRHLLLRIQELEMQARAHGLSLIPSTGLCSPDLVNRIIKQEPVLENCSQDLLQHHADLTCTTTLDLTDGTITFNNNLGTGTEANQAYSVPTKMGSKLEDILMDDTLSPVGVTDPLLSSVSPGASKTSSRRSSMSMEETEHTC
TEAD-YAP block: TEAD-YAP interaction inhibition. HEK-TIYL cells, TEAD-Gal4/YAP UAS-luciferase luminescence. inhibition, % at 9.12 µM. hit rate 1.4% among 640,000. AID 1259422; in the data active means inhibition above about 32%;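 further: 0% = median of test compound wells and 100% = reference inhibitor wells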
GPR151 activ: human GPR151 activation; hit rate 1% among 650,000; activation, % at 11.2 µM; PathHunter beta-arrestin GPR151 cells, luminescence; AID 1508602; Q8TDV0; in the data active means activation above about 4.9%;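 further: 0% = median of compound wells and 100% = cells with positive control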
GPR151 confirm: confirmation of human GPR151 activators; shares compounds with GPR151 activ; GPR151 PathHunter beta-arrestin cells, luminescence, 90 min; % of EA-reagent control over plate median; activation, % at 11.2 µM; 6,700 tested, under 10 active;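 active means mean percent activation across replicates above the confirmation screen cutoff of 4.91%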
GPR119 counter: activates human GPR119 in a GPR151 counter-screen. shares compounds with GPR151 activ. GPR119 PathHunter beta-arrestin cells, luminescence, 90 min; 0 = compound-well median, 100 = enzyme-acceptor control. activation, % at 11.2 µM. hit rate 0.3% among 6,700. AID 1508611;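 active means mean percent activation in the counterscreen above 29.09%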;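 further: counterscreen on off-target GPR119 to flag nonselective hits from the GPR151 activator screen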
Active calls of the source: *; · = not tested or not shown.

SMILES	FBW7 act	MITF inh	TEAD-YAP block	GPR151 activ	GPR151 confirm	GPR119 counter
CCC(C)(C)NC(=O)c1ccc2c(c1)[nH]c(=O)n2C(C)C	-0.1	3.8	6.7	0.8	·	·
O=C(CN1CCN(CC(=O)Nc2ccccc2F)CC1)Nc1cccc(F)c1	0.6	13.1	10.3	6.2*	1.0	2.6
CCC1Oc2ccccc2N(CC(=O)NCc2cc(Br)ccc2OC)C1=O (stereo unspecified)	-0.1	-6.2	-4.9	1.4	·	·
Brc1ccc(C2=Nn3c(nnc3-c3ccccc3)SC2)cc1	-0.1	9.7	-5.9	0.3	·	·
O=C(Nc1ccc(I)cc1)c1ccc(=O)[nH]n1	-0.1	12.7	-44.8	1.6	·	·
CC1=C(C#N)C(=O)N(C)C(=O)/C1=C/c1ccc(-c2cccc(Cl)c2C)o1	-0.6	-12.3	-1.4	5.0*	-0.5	-6.0
O=[N+]([O-])c1ccc(Cl)c2c1C1C=CCC1C(c1ccccn1)N2 (stereo unspecified)	-0.6	8.7	-5.3	5.1*	0.3	9.8
CCN(C(=O)Cn1ncc2c1-c1cc(C)ccc1OC2)c1ccccc1F	-0.4	-1.4	-15.0	0.2	·	·
O=C(c1cccc(S(=O)(=O)N2CCCC2)c1)c1nnc(-c2ccncc2)o1	0.0	4.5	-0.8	8.2*	0.0	5.5
Nc1cc(S(=O)(=O)NCCCN2CCOCC2)ccc1Cl	-0.1	-2.2	2.4	3.3	·	·
Cc1ccc(N(CC(O)CN2CCOCC2)S(=O)(=O)c2ccc([N+](=O)[O-])cc2)cc1 (stereo unspecified)	0.2	5.2	9.4	-0.6	·	·
CCc1ccc(C(=O)Nc2ccc(I)cn2)cc1	0.0	-8.2	-54.8	0.5	·	·
O=C(Nc1ccc(-c2cn[nH]c2)cc1OCCN1CCCC1)OCc1ccccc1	-0.4	2.9	-2.2	-1.2	·	·
COC(=O)C1=C(NC(=O)COc2ccc(Cl)cc2)CCS1	-0.1	-4.1	4.4	6.1*	-0.7	-0.5
O=C(COc1ccc(Cl)cc1Cl)Nc1ncn[nH]1	-0.3	12.9	42.4*	6.6*	2.7	-13.2
CCN(Cc1ccccc1)C(=O)C1CC(Cc2cccc(OC)c2)=NO1 (stereo unspecified)	-0.1	-1.8	-13.5	4.7	·	·
Cc1ccc(C2=N/C(=C/c3ccc([N+](=O)[O-])cc3)C(=O)O2)cc1	0.1	-7.2	1.5	7.9*	-0.5	-7.7
Cc1cnc(Nc2ccc3ncccc3c2)nc1NCCN(C(C)C)C(C)C	0.2	-4.5	4.5	5.4*	1.2	3.0
C/C(=C\C(=O)c1ccccc1)Nc1ccccc1F	-0.1	16.2	5.3	-1.7	·	·
CCC(C)NC(=O)C1=CC(c2ccc(OC)c(OC)c2)=NS(=O)(=O)N1C (stereo unspecified)	-0.1	8.1	11.8	0.8	·	·
CN1C(=O)[C@H]2CN(Cc3nc(-c4ccc(F)cc4)cs3)CCN2C(=O)[C@@H]1Cc1ccccc1	-0.1	-17.5	-27.9	0.8	·	·
CCc1ccccc1NC(=O)CC1Sc2ccc(C(F)(F)F)cc2NC1=O (stereo unspecified)	0.2	12.1	6.5	0.7	·	·
CCCCc1ccc(NC(=O)C(=O)NCc2ccccc2Cl)cc1	0.1	17.4	-3.3	-0.4	·	·
CCOC(=O)CSCC(=O)N1N=C(c2cccs2)CC1c1cccc(OC)c1OC (stereo unspecified)	0.2	3.3	5.1	6.6*	0.2	7.7
O=C1CCC(CCNCc2cc3c(cc2Cl)OCO3)N1CCc1ccccc1 (stereo unspecified)	-0.2	-10.2	-3.2	-0.4	·	·
SMILES	FBW7 act	MITF inh	TEAD-YAP block	GPR151 activ	GPR151 confirm	GPR119 counter
O=c1[nH]c2ccccc2c(=O)n1CCCN1CCOCC1	-0.2	11.3	-0.8	-0.6	·	·
CC/C(C)=N/NC(=O)c1ccc(C(=O)N/N=C(\C)CC)cc1	0.1	-16.9	4.3	8.3*	-0.2	5.6
CCC(=O)Oc1cc2c(C(=O)OC(C)C)c(C)oc2cc1Br	0.0	-5.9	-44.5	8.2*	1.0	16.7
Cc1ccc(C2Nn3c(C)nnc3SC2C(=O)N2CCCCCC2)cc1 (stereo unspecified)	0.6	9.8	-8.4	6.4*	0.2	7.1
Cc1nnc(CN(C)C(=O)CC2C(=O)NCCN2Cc2cccc(Oc3ccccc3)c2)o1 (stereo unspecified)	0.0	-3.0	0.7	0.4	·	·
CCOC(=O)c1[nH]c(C)c(C(=O)Nc2c(C)n(C)n(-c3ccccc3)c2=O)c1C	-0.1	10.4	1.2	6.5*	-0.8	-3.3
CCOc1ccc(NC(=O)CSc2cn(Cc3cccc(F)c3)c3ccccc23)cc1	0.1	10.8	-5.0	17.5*	-0.4	4.0
CC(=O)c1ccc(NC(=O)Nc2c(F)cc(F)cc2Br)cc1	0.3	15.6	5.8	0.7	·	·
Cc1cc(-c2cn3c4c(nnc3n2)CCCC4)ccc1NC(=O)CN1CCCC1=O	-0.1	-3.5	-0.7	0.2	·	·
CN1C(=O)/C(=C2\SC(N3CCOCC3)=NC2=O)c2ccccc21	1.0	15.5	-8.4	-1.7	·	·
CCc1ccc(C2CC(=O)NC(SCC(=O)OC(C)C)=C2C#N)cc1 (stereo unspecified)	0.1	12.9	3.1	1.1	·	·
CC(=O)Cn1c(=O)c2c(nc3n(-c4ccccc4)c(C)c(C)n23)n(C)c1=O	-0.1	11.4	7.8	11.1*	0.0	4.4
CCn1c(C(=O)O)c(CC(=O)Nc2cc(Cl)ccc2OC)c2ccccc21	-0.1	-1.0	1.9	5.4*	-1.0	-11.5
COc1ccccc1-c1cnn2c(N3CCCCC3CCO)ccnc12 (stereo unspecified)	-0.5	-22.5	-6.8	-0.8	·	·
CC(=O)N1CCC(N(C(=O)Nc2c(F)cccc2F)C(C)C)CC1	-0.1	4.6	-4.2	9.1*	-0.8	0.5
COc1cccc(OC)c1C(=O)N1CCN(Cc2ccc3ccccc3c2)CC1	-0.2	41.5	-0.2	3.9	·	·
Cc1cccc(-n2ncc3c(Nc4ccccc4)ncnc32)c1	0.1	10.1	-42.7	4.5	·	·
Cc1nc(N)sc1N=Nc1cccnc1	-0.5	2.3	-5.1	-0.6	·	·
CCN1C(=O)/C(=C\C=C2\N(C)c3ccc(-c4ccccc4)cc3C2(C)C)SC1=Nc1ccc2nc(C)sc2c1	-0.1	-16.5	13.6	0.7	·	·
CN(C)c1cccc(Nc2nc(Nc3ccccc3)c3ncn(-c4ccsc4)c3n2)c1	0.2	9.1	-66.8	5.6*	-0.5	-8.4
Cc1sc(N=C(N)N)nc1-c1ccc2c(c1)CCN2C(=O)C1CCCCC1	-0.1	5.6	5.5	5.1*	-0.2	-1.0
O=c1[nH]c(=S)c2c(n1-c1ccccc1)CCC2	0.3	5.1	6.2	5.9*	0.6	9.5
COC(=O)Nc1c(Cl)nsc1S(=O)(=O)Cc1ccccc1	-0.1	-0.8	14.1	1.2	·	·
Fc1ccccc1CN1CCN(C2CCN(Cc3ccccc3)CC2)CC1	0.0	7.0	-1.0	2.5	·	·
O=C(Nc1ccccc1N1CCCC1)c1ccccc1[N+](=O)[O-]	0.3	2.9	-1.3	5.8*	0.7	5.6
CN(C)c1nc2cc(F)ccc2cc1CN(Cc1ccco1)C(=O)c1cn2ccccc2n1	-0.1	-0.2	1.7	15.0*	0.3	6.9
OCC1CCN(C2CCCN(C3CCN(c4cccc(Cl)c4)CC3)C2)CC1 (stereo unspecified)	0.2	6.1	-1.8	5.1*	0.3	-3.7

Compound activity deposited in PubChem BioAssay by The Scripps Research Institute Molecular Screening Center.
